Results as given in PubChem BioAssay (EPA / NIEHS).
Inconclusive results are not listed. Calls of active or inactive are those of the source. Rule for the calls: active = hit-call score of the fitted dose curve at least 0.9, where 1 is the maximum; inconclusive = response in the unintended direction; inactive = score below 0.9.

How the values were obtained:
[1] = target: AR (gene 367) (UniProt P10275); assay: ACEA_AR_agonist_80hr: ACEA Biosciences xCELLigence Real-Time Cell Analysis on Androgen Receptor Agonism for Proliferation (AID 2283783);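 note: hits increase impedance growth signal above DMSO baseline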
Procedure, shortened: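 22Rv1 human prostate cancer cells were seeded after preconditioning in assay medium and monitored overnight, then dosed in an eight-point 1:4 dilution series from 100 uM (≤0.5% DMSO). Impedance-based growth was read at 80 h, gain-of-signal versus DMSO.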

[2] = STM_H9_NormalizedViability: Cytotoxicity Assessment at 120 hours in the Stemina devTOX quickPredict H9 human embryonic stem cell (hESC)-based Assay (AID 2283784)
Procedure, shortened: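 Pluripotent H9 cells dosed, fresh medium plus compound q24h → cell layer read by CellTiter-Fluor → RFU blank-corrected, normalized to DMSO 0.1% mean. Loss-of-signal fit, DMSO as baseline.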

[3] = ATG_M_19_XSP1: Attagene TRANS-FACTORIAL Multi-Species (XSP1) HepG2 Assay for M19 Transcription Factor (Internal Marker) (AID 2283798)
Procedure, shortened: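 HepG2 cells transiently transfected with multiplexed GAL4-UAS reporter units, dosed 24 h with 3 nM 6-alpha-fluorotestosterone present for partial AR stimulation. Reporter mRNA measured by RT-PCR with capillary electrophoresis; gain-of-signal fitted relative to DMSO.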

[4] = target: GAL4 Transcription Factor (Internal Marker), GAL4 (gene 855828) (UniProt P04386); assay: ATG_GAL4_XSP1: Attagene TRANS-FACTORIAL Multi-Species (XSP1) HepG2 Assay for GAL4 Transcription Factor (Internal Marker) (AID 2283789)
Procedure, shortened: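 HepG2 cells transiently transfected with multiplexed GAL4-UAS reporter units were exposed for 24 h with 3 nM 6-alpha-fluorotestosterone present. Reporter mRNA was quantified by RT-PCR, FAM labelling, HpaI digestion and capillary electrophoresis; background-control readout, gain-of-signal versus DMSO.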

[5] = tested on: turtle Androgen Receptor (AR), gene 101947425; assay: ATG_trAR_XSP1: Attagene TRANS-FACTORIAL Multi-Species (XSP1) HepG2 Assay for turtle Androgen Receptor (AR) (AID 2283786)
Experimental: ATG_XSP1_multi-species_TRANS is a cell-based, multiplexed assay created by modifying the existing Attagene TRANS-FACTORIAL system to include a panel of nuclear receptors from some or all the following species: human (Homo sapiens), mouse (Mus musculus), frog (Xenopus laevis), zebrafish (Danio rerio), chicken (Gallus gallus), and turtle (Chrysemys picta). The ECOTOX-FACTORIAL format uses HepG2, a human liver cell line, with measurements taken at 24 hours after chemical dosing in a 24-well plate. Xsp1 included 3 nM 6-alpha-fluorotestosterone to partially stimulate the androgen receptor.ATG_trAR_XSP1 is one of 29 assay components measured or calculated from the ATG_XSP1_multi-species_TRANS assay. It is designed to make measurements of mRNA induction, a form of inducible reporter, as detected with fluorescence intensity signals by Reverse transcription polymerase chain reaction (RT-PCR) and Capillary electrophoresis technology.The assay endpoint ATG_trAR_XSP1 was analyzed in the positive analysis fitting direction relative to DMSO as the negative control and baseline of activity. […] Furthermore, this assay endpoint can be referred to as a primary readout, because this assay has produced multiple assay endpoints where this one serves a reporter gene function. […]

Sequence of AR (gene 367) (P10275 whole entry, looked up): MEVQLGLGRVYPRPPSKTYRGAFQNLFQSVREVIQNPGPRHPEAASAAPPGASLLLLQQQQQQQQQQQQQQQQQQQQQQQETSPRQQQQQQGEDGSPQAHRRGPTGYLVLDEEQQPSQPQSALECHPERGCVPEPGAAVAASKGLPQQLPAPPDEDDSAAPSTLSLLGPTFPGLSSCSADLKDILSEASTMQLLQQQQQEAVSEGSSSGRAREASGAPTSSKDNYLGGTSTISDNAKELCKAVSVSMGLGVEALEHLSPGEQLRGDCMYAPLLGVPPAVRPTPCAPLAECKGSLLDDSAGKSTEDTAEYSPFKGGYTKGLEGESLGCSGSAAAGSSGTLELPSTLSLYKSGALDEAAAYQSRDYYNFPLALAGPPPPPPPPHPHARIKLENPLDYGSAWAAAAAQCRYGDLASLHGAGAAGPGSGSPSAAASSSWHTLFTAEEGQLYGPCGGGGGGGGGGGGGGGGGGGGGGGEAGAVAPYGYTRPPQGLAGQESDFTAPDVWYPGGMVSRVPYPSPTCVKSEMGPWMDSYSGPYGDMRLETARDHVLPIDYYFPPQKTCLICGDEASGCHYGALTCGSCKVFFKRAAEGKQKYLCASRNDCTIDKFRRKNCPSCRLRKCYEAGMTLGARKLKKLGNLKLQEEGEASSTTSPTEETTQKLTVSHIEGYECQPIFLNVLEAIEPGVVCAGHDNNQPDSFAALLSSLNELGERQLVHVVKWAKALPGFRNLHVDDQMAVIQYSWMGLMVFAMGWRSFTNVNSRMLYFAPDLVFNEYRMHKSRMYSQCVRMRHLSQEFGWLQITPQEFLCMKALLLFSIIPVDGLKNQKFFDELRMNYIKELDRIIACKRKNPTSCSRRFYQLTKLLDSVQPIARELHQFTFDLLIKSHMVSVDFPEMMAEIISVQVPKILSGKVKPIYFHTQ
Sequence of GAL4 Transcription Factor (Internal Marker), GAL4 (gene 855828) (P04386 whole entry, looked up, the tested form may be a part): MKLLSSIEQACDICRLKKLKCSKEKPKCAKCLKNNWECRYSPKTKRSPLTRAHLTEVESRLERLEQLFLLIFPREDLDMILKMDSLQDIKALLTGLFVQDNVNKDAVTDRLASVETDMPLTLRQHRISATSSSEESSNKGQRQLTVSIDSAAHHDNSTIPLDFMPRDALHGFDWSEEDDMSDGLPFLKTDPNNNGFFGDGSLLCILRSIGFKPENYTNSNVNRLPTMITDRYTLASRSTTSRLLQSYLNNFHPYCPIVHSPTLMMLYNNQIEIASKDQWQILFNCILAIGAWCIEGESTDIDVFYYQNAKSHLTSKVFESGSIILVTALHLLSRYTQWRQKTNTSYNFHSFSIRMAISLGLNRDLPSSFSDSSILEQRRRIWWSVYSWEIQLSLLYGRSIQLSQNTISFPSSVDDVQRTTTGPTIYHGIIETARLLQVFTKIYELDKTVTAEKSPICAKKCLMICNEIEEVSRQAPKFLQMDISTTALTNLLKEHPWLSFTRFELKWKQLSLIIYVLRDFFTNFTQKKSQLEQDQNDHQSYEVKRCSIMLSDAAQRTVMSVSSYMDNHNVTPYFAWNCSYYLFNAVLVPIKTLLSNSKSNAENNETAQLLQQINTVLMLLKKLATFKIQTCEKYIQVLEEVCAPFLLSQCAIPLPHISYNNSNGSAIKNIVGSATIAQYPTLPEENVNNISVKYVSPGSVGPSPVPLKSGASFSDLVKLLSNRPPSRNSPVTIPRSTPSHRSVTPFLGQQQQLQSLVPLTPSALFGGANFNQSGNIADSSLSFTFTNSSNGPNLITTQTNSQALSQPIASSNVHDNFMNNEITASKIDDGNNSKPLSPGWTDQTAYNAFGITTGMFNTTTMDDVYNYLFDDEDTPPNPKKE

Structure (SMILES): O=C1C2(Cl)C3(Cl)C4(Cl)C(Cl)(Cl)C5(Cl)C3(Cl)C1(Cl)C5(Cl)C24Cl (stereo not drawn)
- outcome [1]: inactive
- outcome [2]: inactive

Structure (SMILES): CC(C)(C)CC(C)(C)c1ccc(O)cc1
- outcome [1]: inactive
- outcome [3]: inactive

Structure (SMILES): CC12CC1(C)C(=O)N(c1cc(Cl)cc(Cl)c1)C2=O (stereo not drawn)
- outcome [2]: inactive
- outcome [4]: inactive

Structure (SMILES): C[C@]12CCC(=O)C[C@@H]1CC[C@@H]1[C@@H]2CC[C@]2(C)[C@@H](O)CC[C@@H]12
- AC50 [5]: 168 nM (active)
- outcome [3]: inactive
